# ClpP mod: qHTS Assay for Activators of ClpP. purified B. subtilis ClpP, FRET peptide cleavage, 20 min. ATP-dependent Clp protease proteolytic subunit (Bacillus subtilis (strain 168)), P80244. AID 651965, 2013. Potency, µM (doses to about 57.5 µM), for inactives: at the top dose activity change, negative = active. 340,000 compounds, 1.9% hits; active = well fitted falling curve with a large enough effect; inconclusive = small, poorly fitted or top-dose-only effect; inactive = no such curve, though single readings can be large or run the other way; note: the source files actives as falling curves though it sought activators and does not explain the sign; nearly all actives have a fitted effect of over 65% in size
#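 Buffer: 100 mM Tris/HCl pH8, 100 mM KCl, 0.05% low protease BSA, 2.5% glycerol, 0.01% Tween-20. ClpP 10 microg/mL final; 20 min RT; delta FRET normalized to ADEP and DMSO controls.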
# USP2a block: inhibitors of human ubiquitin-specific protease USP2a. USP2 core, Ub-CHOP2 coupled fluorogenic reporter, 485/531. Potency, µM (top dose mostly 38.3 µM), without a hit: top-dose activity change, negative = inhibition, usual class: inhibitors. 330,000 compounds, 0.01% hits;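 note: plate controls were DMSO wells for no effect and full inhibition by NEM control for full effect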
# Target sequence (O75604 whole entry, looked up): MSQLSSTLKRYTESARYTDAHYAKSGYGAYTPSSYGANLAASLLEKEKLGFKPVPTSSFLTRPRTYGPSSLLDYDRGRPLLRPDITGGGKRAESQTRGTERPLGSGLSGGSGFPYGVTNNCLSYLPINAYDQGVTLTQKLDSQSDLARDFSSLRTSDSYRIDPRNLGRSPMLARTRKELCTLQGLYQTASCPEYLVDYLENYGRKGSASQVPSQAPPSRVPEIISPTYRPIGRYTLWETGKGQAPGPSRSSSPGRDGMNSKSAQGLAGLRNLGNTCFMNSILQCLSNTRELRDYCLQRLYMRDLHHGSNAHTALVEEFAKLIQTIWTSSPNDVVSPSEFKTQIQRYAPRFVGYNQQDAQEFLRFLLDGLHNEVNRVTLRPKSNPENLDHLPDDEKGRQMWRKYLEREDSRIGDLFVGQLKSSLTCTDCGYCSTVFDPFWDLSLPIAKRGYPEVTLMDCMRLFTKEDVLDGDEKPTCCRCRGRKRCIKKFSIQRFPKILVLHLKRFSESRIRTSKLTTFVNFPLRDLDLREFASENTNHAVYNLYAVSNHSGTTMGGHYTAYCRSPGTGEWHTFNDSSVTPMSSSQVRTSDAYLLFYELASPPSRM
#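 Cell-free coupled assay: 10nM USP2 core preincubated 30min RT with compound in Tris-HCl pH 8.0/CaCl2/CHAPS buffer, then 25nM Ub-CHOP2 and 25nM reporter substrate; fluorescence (Ex 485/Em 531) read after 60min RT, normalized to NEM inhibition, concentration-response curves fitted.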
# p53 reactivation: re-activators of mutant p53. 320,000 compounds, 0.063% hits. Potency, µM (series often up to 92.2 µM), without a hit: top-dose activity change, positive = activation, usual class: activators. H1299 p53-A138V BP100-luciferase reporter, luminescence, 24 h; note: % of control where 0% means no effect; nearly all actives have a fitted effect of over 45% in size
#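 p53-null H1299 cells stably carrying temperature-sensitive p53-A138V and a BP100-luciferase reporter were pinned with compounds (4-point, 1:5 series) and held 24 hrs at 37 deg C. Luminescence was read 10 min after detection reagent.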
# MmCpn inh: blocks the Methanococcus maripaludis chaperonin Mm-Cpn; purified Mm-Cpn ATPase, ADP Transcreener TR-FRET; Potency, µM (highest dose often 76.9 µM), without a hit: top-dose activity, negative = inhibition, usual class: inhibitors; 330,000 compounds, 0.031% hits; AID 504842; note: % is set by controls: 0 for no effect and ±100 for the full control effect; nearly all actives have a fitted effect of over 80% in size
#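 ATPase read-out: TR-FRET ADP immunoassay (anti-ADP Eu cryptate vs ADP-d2), ex 320 nm, em 590/665 nm; signal drops as ADP forms. Enzyme 25 nM, ATP 10 uM, 30 min at 37°C after 10 min compound preincubation.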
# Eya2 phos inh: blocks the phosphatase activity of human Eya2 | O00167 | recombinant Eya2, OMFP fluorescence dephosphorylation (OMFP is methylfluorescein phosphate) | Potency, µM (series often up to 76.9 µM), for inactives: at the top dose activity, negative = inhibition, actives largely listed as inhibitors | 330,000 compounds, 0.006% hits | AID 488837; note: % is set by controls: 0 for no effect and ±100 for the full control effect
#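 Eya2 protein (added as 0.2 uM solution) was preincubated with compound for 10 min at ambient temperature in 50 mM HEPES pH 7.5, 50 mM NaCl, 5 uM MgCl2, 0.05% BSA, 1 mM DTT. OMFP (added at 50 uM) then reacted 10 min; fluorescence read at 485/525 nm.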
# Integrin act MD: integrin-mediated muscular dystrophy alleviation activation; Potency, µM (top dose mostly 38.3 µM), without a hit: at the highest dose activation, usual class: activators; 350,000 compounds, 0.064% hits; alpha7betagal myoblasts, beta-gal FDG fluorescence, 48 h;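 note: 100% = response of the positive control SU9516; nearly all actives have a fitted effect of over 60% in size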
#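 Alpha7betagal+/- myoblasts (passage 13) were plated 16-24 hr, then exposed to compounds (1:260 dilution of DMSO stock) for 48 hours at 37C. After MPER lysis, β-galactosidase reporter activity was read as FDG fluorescence (ex 480/em 540) after 30 minutes.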
# Starred values were filed as active, the others as inactive; u = inconclusive; x = no result shown; [ ] = another dose, or the depositor's remark. Only a selection was taken, and hits are over-represented in it overall. Unless noted, calls come from the whole dose curve; as a rule, active = well fitted curve in the direction sought with a large enough effect; inconclusive = small, poorly fitted or top-dose-only effect, or another doubt; inactive = no such curve, though single readings can be large; an effect the other way counts as inactive or inconclusive. Potency is the fitted concentration of half-maximal effect.
SMILES,ClpP mod,USP2a block,p53 reactivation,MmCpn inh,Eya2 phos inh,Integrin act MD
Cc1ccc(-c2cc(C(=O)N3CCCC3)c3ccccc3n2)s1,11%,0%,-6%,0%,-1%,-26%
COc1ccc2[nH]c(=O)c(CNC3CCCCC3)cc2c1,16µM*,5%,-4%,-1%[15.4 µM],10%,8%
CCN(C(=O)CSc1nc2cc(C(=O)OC)ccc2c(=O)n1Cc1ccco1)c1cccc(C)c1,32µM*,1%,-8%,-3%,9%,6%
CCCCN(C)C(=O)Cn1cnc2sc(C)c(S(=O)(=O)N3CCC(C)CC3)c2c1=O,0%,x,x,x,x,x
COc1cccc(CCNC(=O)c2ccc(Cn3c(SCc4ccccc4)nc4cccnc43)cc2)c1,25µM*,x,x,x,x,x
COc1ccccc1Oc1coc2cc(O)ccc2c1=O,28µM*,-2%,1%,-1%,5%,-25%
Cc1nn2c(C)c(C(=O)NCc3ccco3)cnc2c1-c1ccccc1,1%,x,x,x,x,x
FC(F)(F)c1cc(-c2ccccc2)nc(NC2CCCC2)n1,32µM*,5%,7%,-2%,-9%,-21%
C(=C1C=c2ccccc2=C1)c1ccc(N=Nc2ccc(C=C3C=c4ccccc4=C3)cc2)cc1,1%,x,x,x,x,x
CCOC(=O)c1c(NC(=O)c2ccccc2C)sc2c1CCCC2,32µM*,x,x,x,x,x
O=C(Cn1c(-c2cccs2)cc2ccccc21)NCCCN1CCN(c2ccc(F)cc2)CC1,32µM*,x,x,x,x,x
CC(NC(=O)C1=CC=CN2CCS(=O)(=O)N=C12)c1ccc(Cl)c(Cl)c1 (centres undefined),x,0%,-9%,0%,9%,-1%
COc1ccc(OCc2ccc(-c3nc(C#N)c(N4CCC(C)CC4)o3)o2)cc1,25µM*,x,x,x,x,x
O=C(c1ccc(S(=O)(=O)N2CCCCCC2)cc1)N1CCC(CN2C(=O)c3cccc4cccc(c34)C2=O)CC1,28µM*,0%,4%,-8%,0%,-50%
C1=C(c2sc3ccccc3c2-c2ccc(OCCN3CCOCC3)cc2)CCCC1,-5%,3%,0%,-1%,-14%,22%
Cc1nn(C)c(C(=O)NNC(=S)NCC(C)C)c1Cl,8.9µM*,1%,-2%,-2%,2%,-4%
Cc1ccccc1CN1[C@H](C)[C@H](c2ccccc2)OCCS1(=O)=O,1%,x,x,x,x,x
O=C(Nc1ccc2oc(-c3ccccc3F)nc2c1)c1ccccc1Cl,4%,x,x,x,x,x
O=C(C[n+]1c(Cl)cc(Cl)c2ccccc21)c1ccccc1,-1%,x,x,x,x,x
CCn1c2c(c3cc(OCC(C)C)ccc31)CCCC2=O,28µM*,-2%,-6%,-5%,-7%,23%
Cn1nnnc1SCCCNCc1ccc(-c2ccc(Br)cc2)o1,-5%,x,x,x,x,x
CC(C)(C)c1ccc(C(=O)NCCOc2ccccc2)cc1,x,-7%,-8%,-3%,-3%,3%
CC(C)Cc1nc(N2CCCCC2)c(C#N)c2c1CCC2,35µM*,-4%,u,2%,-21%,-29%
COc1ccc(-c2nc(-c3cccc(C)c3)nc(Cl)c2C#N)cc1,x,-1%,18%,-1%,-28%,x
COc1cc2c(NC3CCN(C)CC3)nc(N3CCCN(C)CC3)nc2cc1OCCN(C)C,4%,x,x,x,x,x
SMILES,ClpP mod,USP2a block,p53 reactivation,MmCpn inh,Eya2 phos inh,Integrin act MD
COc1ccc(CCNC(=O)c2cc(C3CC3)nc3c2cnn3C(C)C)cc1OC,-4%,1%,-18%,-1%,-3%,-2%
CCOC(=O)C1CCCN(C(=O)c2ccc3c(c2)sc2nc(-c4cccc(OC)c4)cn23)C1 (centres undefined),-22%,x,x,x,x,x
CCC(=O)c1c[nH]c(C(=O)NCCCN2CCOCC2)c1,-1%,-2%,-1%,0%,0%,6%
Cc1ccc2[nH]c(=O)c(CN(CCc3ccccc3)C(=O)N3CCOCC3)cc2c1,14µM*,-3%,1%,1%,9%,12%
Cc1ccc(CCNC(=O)CCCn2c(=O)c3ccccc3n(CC(=O)Nc3cc(Cl)ccc3C)c2=O)cc1,1%,x,x,x,x,x
COc1ccc(-c2ccnc(SCC(=O)Nc3ccccn3)n2)cc1,35µM*,7%,-2%,0%,1%,9%
C=CCn1c(SCC#N)nc2cc(Cl)ccc2c1=O,0%,x,x,x,x,x
Cc1cc(N)n2ncc(-c3cccc(Br)c3)c2n1,18µM*,1%,u,-2%,-23%,6%
CN(C)c1ccc(-c2nnn(Cc3ccccc3Br)n2)cc1,28µM*,0%,10%,-3%,-3%,-4%
O=C(NC1CCCCCC1)c1c(O)c2ccccc2[nH]c1=O,-7%,-1%,11%,1%,14%,17%
O=c1[nH]c2c(-c3nc(-c4ccc(F)cc4)cs3)c(O)cn2c2ccc(Br)cc12,-4%,x,x,x,x,x
COc1ccc(-c2nc(CSCC(=O)NCCc3ccc(OC)c(OC)c3)c(C)o2)cc1,-26%,x,x,x,x,x
CC(=O)c1ccc(N(C(=O)CNC(=O)c2ccco2)C(C(=O)NC2CCCC2)c2ccc(C)o2)cc1 (centres undefined),-1%,2%,-3%,1%,8%,10µM*
O=C(O)/C=C\C(=O)Nc1ccccc1C(=O)N1CCN(c2ccc(Cl)cc2)CC1,20µM*,1%,-6%,1%,9%,11%
CCOc1c2c(c(-c3ccc4c(c3)OCO4)c3cc(OC)c(OC)cc13)C(=O)OC2,4%,x,x,x,x,x
CN(C)c1ccc(/C=C/c2ccc3cc(N)ccc3n2)cc1,-7%,x,x,x,x,x
COc1ccc(-c2[nH]c(-c3ccc(C)cc3)nc2SCC(=O)NC2CCCC2)cc1,4%,-5%,-7%,0%,-14%,-13%
COc1ccc(-c2ccc(C(=O)Nc3cccc(F)c3)c3occc23)c(C)c1,5%,x,x,x,x,x
CC(C)CNC(=O)c1oc2ccccc2c1COc1ccccc1,x,4%,2%,0%,-1%,0%
Cc1ccc(Oc2nc(-c3ccccc3)ncc2S(C)(=O)=O)cc1,-3%,-1%,0%,-1%,-21%,16%
Cc1nn(-c2ccc(F)cc2F)c2c1-c1nc(N3CCCC3)ncc1CC2,32µM*,2%,-8%,0%,1%,-3%
CCc1ccc(CNc2ccc3c(c2)ncn3C)cc1,28µM*,-13%,u,-1%,10%,-14%
c1ccc2cnccc2c1,-2%,x,x,x,x,x

# Source: PubChem BioAssay (National Center for Advancing Translational Sciences (NCATS))
